{"source": "PubChem BioAssay", "note": "Measured potencies and affinities stand elsewhere. Records with an inconclusive call do not appear. Unmarked numbers belong to inactive results. How the calls were made is not given here.", "data": [{"experiment": "NIH:OVCAR-3 ovarian cancer cell cytotoxicity, dose response, PAX8 inhibitor project, plate reader, dry powder samples (AID 743044)", "conditions": "NIH:OVCAR-3 ovarian cancer cell viability; max activity: at 35 µM, stronger effect = lower value unless noted; series mostly up to 50 µM", "values": [{"smiles": "Cc1cccc(-c2ccc([C@H]3[C@H](CO)N4CCCCN(S(=O)(=O)c5ccccc5C)C[C@@H]34)cc2)c1", "max activity": "-11.5%"}, {"smiles": "C[C@@H]1CN([C@H](C)CO)C(=O)c2cc(NC(=O)Nc3ccc(F)cc3)ccc2O[C@@H](C)CCCCO[C@H]1CN(C)Cc1ccc(Cl)c(Cl)c1", "max activity": "26%"}, {"smiles": "O=C(Nc1cccc(F)c1)N1CCCCN2[C@@H](CO)[C@@H](c3ccc(-c4ccncc4)cc3)[C@@H]2C1", "max activity": "12.6% [at 1 µM, stronger effect = lower value]"}, {"smiles": "C[C@@H]1CCCCO[C@H](CN(C)C)[C@H](C)CN([C@H](C)CO)C(=O)c2cc(NC(=O)Nc3cccc4ccccc34)ccc2O1", "max activity": "24.8% [at 4.2 µM, stronger effect = lower value]"}, {"smiles": "C[C@@H]1CN([C@@H](C)CO)C(=O)c2cc(NC(=O)c3ccccc3)ccc2O[C@@H](C)CCCCO[C@H]1CN(C)Cc1ccc(C(F)(F)F)cc1", "max activity": "-28.2% [at 0.26 µM, stronger effect = lower value]"}, {"smiles": "C[C@@H]1CCCCO[C@H](CN(C)Cc2ccc(C(F)(F)F)cc2)[C@@H](C)CN([C@@H](C)CO)C(=O)c2cc(NS(=O)(=O)c3ccccc3)ccc2O1", "max activity": "-9.99%"}, {"smiles": "O=C(Nc1ccc(C(F)(F)F)cc1)N1C[C@@H]2N[C@H](C1)C2c1ccc(-c2ccccc2)cc1", "note": "(stereo partly specified)", "max activity": "13.9% [at 0.26 µM, stronger effect = lower value]"}, {"smiles": "O=C(C[C@@H]1CC[C@H]2[C@@H](COC[C@@H](O)CN2Cc2cccc(C(F)(F)F)c2)O1)NCc1ccc(F)cc1", "max activity": "13.4% [at 2.1 µM, stronger effect = lower value]"}, {"smiles": "C[C@@H]1CN([C@H](C)CO)C(=O)c2cc(NC(=O)Nc3ccc(F)cc3)ccc2O[C@@H](C)CCCCO[C@H]1CN(C)C(=O)Nc1ccc(F)cc1", "max activity": "13.6%"}, {"smiles": "O=S(=O)(c1ccc(F)cc1)N1C[C@H]2[C@@H](c3ccccc31)[C@H](CO)N2Cc1ccccc1Cl", "max activity": "16.9%"}, {"smiles": "C[C@@H]1CN([C@@H](C)CO)S(=O)(=O)c2ccc(C#C[C@@H](C)O)cc2O[C@@H]1CN(C)Cc1ccc(-c2ccccc2)cc1", "max activity": "-11.9% [at 16 µM, stronger effect = lower value]"}, {"smiles": "C[C@H]1CN([C@@H](C)CO)C(=O)CCCn2nncc2CO[C@@H]1CN(C)C(=O)Nc1ccc(-c2cccs2)cc1", "max activity": "-29.9%"}, {"smiles": "Cc1ccc(S(=O)(=O)Nc2cccc3c2O[C@@H](CN(C)C(=O)Nc2ccc(C(F)(F)F)cc2)[C@@H](C)CN([C@H](C)CO)C3=O)cc1", "max activity": "25% [at 2.1 µM, stronger effect = lower value]"}, {"smiles": "COc1ccc(CN2[C@H](CO)[C@H]3c4ccccc4NC[C@H]32)cc1", "max activity": "26.6% [at 0.5 µM, stronger effect = lower value]"}, {"smiles": "CCCN1[C@H](C(=O)N2CCOCC2)[C@@H](CO)[C@@H]2Cn3c(ccc(/C=C/c4ccccc4)c3=O)[C@@H]21", "max activity": "-10.3% [at 0.5 µM, stronger effect = lower value]"}, {"smiles": "O=C(C[C@@H]1C[C@H]2c3cc(NC(=O)C4CCOCC4)ccc3O[C@H]2[C@H](CO)O1)NCc1ccc(Oc2ccccc2)cc1", "max activity": "-20% [at 8 µM, stronger effect = lower value]"}, {"smiles": "C[C@@H]1CN([C@H](C)CO)C(=O)c2cc(NC(=O)c3ccncc3)ccc2O[C@@H](C)CCCCO[C@H]1CN(C)Cc1ccc(C(F)(F)F)cc1", "max activity": "14.3% [at 0.5 µM, stronger effect = lower value]"}, {"smiles": "Cc1cccc(-c2ccc([C@H]3[C@@H](CO)N4CCCCN(S(=O)(=O)c5cccc(C)c5)C[C@@H]34)cc2)c1", "max activity": "-13.6%"}, {"smiles": "C[C@@H]1CN([C@H](C)CO)C(=O)c2cc(NS(=O)(=O)c3ccc(F)cc3)ccc2O[C@@H]1CN(C)Cc1ccc(C(F)(F)F)cc1", "max activity": "-4.85%"}, {"smiles": "C[C@@H]1CN([C@H](C)CO)C(=O)c2c(c3ccccc3n2C)-c2ccccc2CO[C@@H]1CN(C)S(=O)(=O)c1ccc(C(F)(F)F)cc1", "max activity": "-18.1% [at 16 µM, stronger effect = lower value]"}, {"smiles": "C[C@@H]1CCCCO[C@@H](CN(C)S(=O)(=O)c2ccc(Cl)cc2)[C@H](C)CN([C@@H](C)CO)C(=O)c2cc(NS(=O)(=O)c3ccc(Cl)cc3)ccc2O1", "max activity": "-34.3% [at 16 µM, stronger effect = lower value]"}]}]}
